± gives the standard deviation.
These sequences were tested on EfPiwi piRISC loaded with L1MC piRNA (26 nt) (assay: pre-steady-state target cleavage rate (min^-1); auxiliary factor: 500 nM Ephydatia muelleri Gtsf1; guide: L1MC piRNA 5'p-UAACUAAAUACUAUGCAAGCUGUAGG; MIWI and MILI are mouse PIWI proteins and EfPiwi is from a freshwater sponge; tags in brackets are library labels; higher = faster piRNA-guided slicing of the target).
Outline: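 Active affinity-purified piRISC (1 nM) loaded with one synthetic guide was mixed with a transcribed, DNA-blocked target RNA library (0.1 nM), with or without 500 nM GTSF1 partner protein, in HEPES–potassium acetate buffer at 33 °C for 0–8 or 0–960 min. Uncleaved targets were sequenced, normalised to depth and to weakly complementary targets, and pooled across three trials, with k3 capped at 0.0001 min^-1. The pre-steady-state cleavage rate was determined with a burst-and-steady-state fit.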

Question: Which “pre-steady-state target cleavage rate” value does the source give for UCCUCCAUACAGCUUGCAUAGUAUUUAGUUA here?
Answer: 0.00733 ± 0.0027

Question: UCCUCCUACUGCUUGGAUAGUAUUUAGUUA was tested. Which “pre-steady-state target cleavage rate” value did it give?
Answer: 0.064 ± 0.012

Question: For UCCUGCAACAGCUUGCAUAGUAUUAAGUUA, which “pre-steady-state target cleavage rate” value is on record?
Answer: 0.00881 ± 0.0022

Question: UCCUGGUACAGCUAGCAUAGUAUUUAGUAA was tested. Which “pre-steady-state target cleavage rate” value did it give?
Answer: 0.00365 ± 0.0021

Question: With UCCUCCUACAGCUUGCAUUGUAUUUAGUUA as the sequence, how does the “pre-steady-state target cleavage rate” value read?
Answer: 0.0211 ± 0.0059

Question: Which “pre-steady-state target cleavage rate” value does the source give for UCCUCCUACUGCUUGCAUAGUAUUUAGUUA here?
Answer: 0.0494 ± 0.015

Question: With UCCUGCUACAGCUUGCAUAUUAUUUAGUUA as the sequence, how does the “pre-steady-state target cleavage rate” value read?
Answer: 0.0119 ± 0.0034

Question: Which “pre-steady-state target cleavage rate” value does the source give for UCCUCCUACAGCCUUGCAUAGUAUUUAGUUA here?
Answer: 0.0222 ± 0.0079

Question: UCCUGGUACCGCUUGCAUAGUAUUUAGUUA was tested. Which “pre-steady-state target cleavage rate” value did it give?
Answer: 0.00412 ± 0.0035

Question: How did the “pre-steady-state target cleavage rate” value turn out when UCCUCGUACAGCUUGCUUAGUAUUUAGUUA was run?
Answer: 0.0519 ± 0.012

Question: UCCUGCUACAGCAUGCAUAGUAUUUAGUAA was tested. Which “pre-steady-state target cleavage rate” value did it give?
Answer: 0.00673 ± 0.0029

Question: For UCCUCCUACAGCUAGCAAAGUAUUUAGUUA, which “pre-steady-state target cleavage rate” value is on record?
Answer: 0.0276 ± 0.0094

Question: For UCCUGGAUCAGCAUGCAAAGUAUUUAGUUA, which “pre-steady-state target cleavage rate” value is on record?
Answer: 0.0037 ± 0.0031

Question: UCCUGGAAUCAGCUUGCAUAGUAUUUAGUUA was tested. Which “pre-steady-state target cleavage rate” value did it give?
Answer: 0.0198 ± 0.0068

Question: For UCCUGCUACAGCUUGGAUAGUAUUUUGUUA, which “pre-steady-state target cleavage rate” value is on record?
Answer: 0.00556 ± 0.002

Question: For UCCUGCUACAGCUUGGAUAGUAUUAAGUUA, which “pre-steady-state target cleavage rate” value is on record?
Answer: 0.0066 ± 0.0018

Question: UCCUCCUACAGCUUGGAUAGUAUAUAGUUA was tested. Which “pre-steady-state target cleavage rate” value did it give?
Answer: 0.00941 ± 0.0032

Question: How did the “pre-steady-state target cleavage rate” value turn out when UCCUGGAUGUCCUUGCUUAGUAUUUAGUUA was run?
Answer: 0.00568 ± 0.0037

Question: How did the “pre-steady-state target cleavage rate” value turn out when UCCUGGAUCACCUUGCAUACUAUUUAGUUA was run?
Answer: 0.00341 ± 0.0028

Question: With UCCUGGUACAGCUUGCAUAGUAUUUAGUAUA as the sequence, how does the “pre-steady-state target cleavage rate” value read?
Answer: 0.00633 ± 0.0024

Question: With UCCUCGUACACCUUGCAUAGUAUUUAGUUA as the sequence, how does the “pre-steady-state target cleavage rate” value read?
Answer: 0.1 ± 0.029

Question: UCCUGGAUCGAGCUUGCAUAGUAUUUAGUUA was tested. Which “pre-steady-state target cleavage rate” value did it give?
Answer: 0.0315 ± 0.0069

Question: UCCUGGUACAGCUUGCAUAGUAUUUAGUUUA was tested. Which “pre-steady-state target cleavage rate” value did it give?
Answer: 0.0765 ± 0.024

Question: For UCCUCCCACAGCUUGCAUAGUAUUUAGUUA, which “pre-steady-state target cleavage rate” value is on record?
Answer: 0.128 ± 0.029

Question: For UCCUGGUACUGCUUGCAUAGUAUUUAGUUA, which “pre-steady-state target cleavage rate” value is on record?
Answer: 0.0105 ± 0.0034

Question: How did the “pre-steady-state target cleavage rate” value turn out when UCCUCCUACAGCUUGCAUUGUAAUUAGUUA was run?
Answer: 0.00753 ± 0.0034

Question: For UCCUGGAUGUCCUUGCAUAGUAGUUAGUUA, which “pre-steady-state target cleavage rate” value is on record?
Answer: 0.00555 ± 0.0031

Question: How did the “pre-steady-state target cleavage rate” value turn out when UCCUCCUACAGCAUGCAUAGUAUUUUGUUA was run?
Answer: 0.00297 ± 0.0021

Question: How did the “pre-steady-state target cleavage rate” value turn out when UCCUGGAUCGGCUUGCAUAGUAUUUAGUUA was run?
Answer: 0.0523 ± 0.0092

Question: Which “pre-steady-state target cleavage rate” value does the source give for UCCUCCUACAGCUUGCAUGUAUUUAGUUA here?
Answer: 0.00924 ± 0.0046

Question: UCCUGCUACAGCUAGCAAAGUAUUUAGUUA was tested. Which “pre-steady-state target cleavage rate” value did it give?
Answer: 0.0328 ± 0.0098

Question: For UCCUGGAUCUGCUUGGAUAGUAUUUAGUUA, which “pre-steady-state target cleavage rate” value is on record?
Answer: 0.0089 ± 0.0032

Question: Which “pre-steady-state target cleavage rate” value does the source give for UCCUCCUACUGCUUGCAUAGUAAUUAGUUA here?
Answer: 0.0119 ± 0.0043

Question: With UCCUGGAUCAGCUAUGCAUAGUAUUUAGUUA as the sequence, how does the “pre-steady-state target cleavage rate” value read?
Answer: 0.106 ± 0.02

Question: Which “pre-steady-state target cleavage rate” value does the source give for UCCUGGAACAGCUUCCAAAGUAUUUAGUUA here?
Answer: 0.00262 ± 0.0019

Question: UCCUGGUACAGCUUGGAUAGUAAUUAGUUA was tested. Which “pre-steady-state target cleavage rate” value did it give?
Answer: 0.00316 ± 0.0025

Question: How did the “pre-steady-state target cleavage rate” value turn out when UCCUGCUACAGCGUGCAUAGUAUUUAGUUA was run?
Answer: 0.0101 ± 0.0026

Question: With UCCUGGUUCAGCUAGCAUAGUAUUUAGUUA as the sequence, how does the “pre-steady-state target cleavage rate” value read?
Answer: 0.0263 ± 0.0083

Question: For UCCUCCUACAGGAAGCAUAGUAUUUAGUUA, which “pre-steady-state target cleavage rate” value is on record?
Answer: 0.0159 ± 0.0041

Question: Which “pre-steady-state target cleavage rate” value does the source give for UCCUGGAUGUGCUUGCCUAGUAUUUAGUUA here?
Answer: 0.00934 ± 0.0027
